Compound activity deposited in PubChem by National Center for Advancing Translational Sciences (NCATS).
An excerpt weighted towards active compounds, which were near 11% of everything screened.
HTT cytoprotect: cytoprotection in Huntington HTT-Q103 PC12 cell model | AID 1471 | 230,000 compounds, 0.14% hits | Potency, µM (titrated, usually from 56.4 µM), for inactives: cytoprotection (ATP increase), usual class: activators | PC12 HTT-Q103 induced, cytoprotection, ATP luminescence, 40 h; also: potency is read from the fitted curve at half-maximal effect; % of control where 0% means no effect; nearly all actives have a fitted effect of over 45% in size
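Quantitative HTS on tebufenozide-induced (100 nM) PC12 cells expressing HTTQ103 exon 1–GFP; compounds tested as a concentration series; survival measured via cellular ATP.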
RGS12 GoLoco inh: inhibitors of human Gai1-RGS12 GoLoco interaction (red fluorophore); P63096; Gai1:RGS12 GoLoco peptide FP, rhodamine, 10 min; Potency, µM (doses to about 61.6 µM), without a hit: at the top dose activity, negative = inhibition, actives largely listed as inhibitors; 230,000 compounds, 0.44% hits; active = well fitted inhibition curve with a large enough effect, not every such curve was filed as active; inactive = no such curve, though single readings can be large or run the other way; also: potency is read from the fitted curve at half-maximal effect; % is scaled to controls: 0 for no effect and ±100 for the full control effect; nearly all actives have a fitted effect of over 30% in size
Target sequence (P63096 whole entry, looked up): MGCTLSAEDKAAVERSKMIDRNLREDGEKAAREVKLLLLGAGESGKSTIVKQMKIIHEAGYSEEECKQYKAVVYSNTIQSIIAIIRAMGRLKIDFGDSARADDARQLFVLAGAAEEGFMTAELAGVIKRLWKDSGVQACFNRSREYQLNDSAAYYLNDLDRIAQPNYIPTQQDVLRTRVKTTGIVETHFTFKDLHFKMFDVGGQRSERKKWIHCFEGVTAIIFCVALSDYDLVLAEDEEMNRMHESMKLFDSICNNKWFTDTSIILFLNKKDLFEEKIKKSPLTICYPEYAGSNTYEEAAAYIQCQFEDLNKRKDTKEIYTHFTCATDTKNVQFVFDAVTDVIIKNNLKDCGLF
HttQ103 aggreg: mutant huntingtin aggregation inhibition. PC12 HttQ103-GFP aggregates, Acumen cytometry, 40 h. Potency, µM (doses to about 46.1 µM), for the others: top-dose activity change, negative = inhibition, most hits filed as inhibitors. 220,000 compounds, 1.1% hits; also: potency is read from the fitted curve at half-maximal effect; % is scaled to controls: 0 for no effect and ±100 for the full control effect; nearly all actives have a fitted effect of over 60% in size
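Compounds (qHTS titration) were added to PC12 cells expressing an ecdysone-driven HTT exon 1 Q103–GFP fusion after induction with 100 nM tebufenozide. Aggregate formation was measured as GFP objects in cell lysates.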
PNC inhibitor: blocks assembly of the perinucleolar compartment | PC3M PTB-GFP, PNC prevalence imaging, 16 h; hits give low values | activity change (PNC), negative = inhibition, % at 10 µM | 140,000 compounds, 3.1% hits | AID 2417;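 active = readout at or below -70, meaning at least 70% loss of cells showing the perinucleolar compartment, a nuclear body marking cancer cells; inconclusive = readout between -30 and a set limit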;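 also: plate controls were DMSO wells for no effect and camptothecin positive control wells for full effect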
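Read-out is percentage of cells bearing a perinucleolar compartment, from automated 20x imaging of fixed, Hoechst-stained PC3M PTB-GFP cells. Cells were seeded 4 h, then exposed 16 h to compound (23 nl of library stock) in duplicate plates.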
ALDH1A1 inh: inhibitors of human aldehyde dehydrogenase 1A1 | 220,000 compounds, 7.3% hits | Purified ALDH1A1, NADH fluorescence, propionaldehyde substrate | Potency, µM (doses to about 75.3 µM), for the others: at the highest dose activity, negative = inhibition, usual class: inhibitors; active = well fitted inhibition curve with a large enough effect, not every such curve was filed as active; inconclusive = small, poorly fitted or top-dose-only effect, or another doubt; inactive = no such curve, though single readings can be large or run the other way;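 also: potency is read from the fitted curve at half-maximal effect; plate controls were no enzyme wells and a reference inhibitor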
HPGD inh: inhibitors of human 15-hydroxyprostaglandin dehydrogenase (HPGD) | Potency, µM, without a hit: at the top dose activity change, negative = inhibition, actives largely listed as inhibitors | P15428 | purified HPGD, NADH fluorescence kinetic, PGE2 substrate | 150,000 compounds, 4.3% hits; active = well fitted inhibition curve with a large enough effect, not every such curve was filed as active; inconclusive = small, poorly fitted or top-dose-only effect, or another doubt; inactive = no such curve, though single readings can be large or run the other way; also: potency is read from the fitted curve at half-maximal effect; % is scaled to controls: 0 for no effect and ±100 for the full control effect
Target sequence (P15428 whole entry, looked up): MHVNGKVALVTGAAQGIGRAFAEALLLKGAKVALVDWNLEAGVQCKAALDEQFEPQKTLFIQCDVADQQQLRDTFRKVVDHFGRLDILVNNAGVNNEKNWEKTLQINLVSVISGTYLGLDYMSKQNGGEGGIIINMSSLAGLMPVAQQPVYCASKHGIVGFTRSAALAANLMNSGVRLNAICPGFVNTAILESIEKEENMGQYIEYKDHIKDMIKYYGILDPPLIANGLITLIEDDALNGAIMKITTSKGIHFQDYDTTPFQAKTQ
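20 nM HPGD preincubated 15 min at room temperature with compound in 50 mM Tris-HCl pH 8, 0.01% Tween 20. Started with 1 mM NAD+ and 30 uM prostaglandin E2; NADH fluorescence (360/450 nm) read 5 times over 30-s intervals, last minus first.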
* marks the source's active call; other numbers are inactive results; ? = inconclusive; / = not tested or not shown; [ ] = remark or other dose. Unless noted, calls follow the shape of the dose curve; as a rule, active = well fitted curve in the direction sought with a large enough effect; inconclusive = small, poorly fitted or top-dose-only effect, or another doubt; inactive = no such curve, though single readings can be large; an effect the other way counts as inactive or inconclusive.

SMILES	HTT cytoprotect	RGS12 GoLoco inh	HttQ103 aggreg	PNC inhibitor	ALDH1A1 inh	HPGD inh
CCOC(=O)c1ccc(-c2c(C(=O)OCC)oc3cc(O)c(CC)cc3c2=O)o1	-29%[0.074 µM]	19%	5.6µM*	2	10µM*	-17%
COc1ccc(Br)cc1S(=O)(=O)NNC(=O)c1c(C)nc2ccccn12	-17%[10 µM]	9%	-3%[9.22 µM]	/	?	/
CCc1c(C)nc2ccc(Br)cc2c1SCCC#N	31%[10 µM]	0%	7.9µM*	-21	8%	-3%
CCOC(=O)C1(CCCc2ccccc2)CCN(C(=O)C2=C(C)OCCO2)CC1	18%[10 µM]	-2%	3%[9.22 µM]	/	3.2µM*	/
COC(=O)C1(C)C=C(Nc2ccc(OC)cc2)C(=O)N1c1ccc(OC)cc1 (centres undefined)	?	2%	/	/	?	-16%
c1ccc2c(Cn3nnc4ccccc43)cccc2c1	-11%	1%	-20%	26	?	28µM*
Cc1cc(C)c(C#N)c(Cl)n1	2%[10 µM]	25%	3%	19	4%	-4%
COC(=O)c1ccc(C)cc1	7%	-3%	/	/	-10%	-8%
Cc1ccc(-c2c(C#N)c(N)n3c(nc4ccccc43)c2C#N)cc1	-7%[10 µM]	82%	10µM*	14	19µM*	?
CS(=O)(=O)Nc1ccccc1C(=O)NCc1ccco1	0%	11%	-11%	35	?	?
CCCCN(c1ccccc1)c1ncnc2nc[nH]c12	-2%	21%	?	18	11µM*	-11%
COc1cc(NS(=O)(=O)c2ccc(NC(=S)NC(=O)c3sc4ccccc4c3Cl)cc2)nc(OC)n1	12%[10 µM]	-3%	-25%	-20	11µM*	25µM*
CC(C)(C)c1ccc(C(=O)NCC(=O)OCC(=O)Nc2ccccc2[N+](=O)[O-])cc1	/	5%	11%	17	6.3µM*	-11%
O=C(O)c1ccc(N/N=C/c2cccc(F)c2)cc1	-8%[10 µM]	-7%	-3%	11	20µM*	?
CCOc1nc(NCCO)nc(NCCC2=CCCCC2)n1	-15%[10 µM]	-4%	-21%	-100*	?	-8%
COc1ccc(-n2c(SCC3CNC(=O)O3)nnc2-c2ccc(Cl)cc2)cc1 (centres undefined)	7%[10 µM]	5%	6%	-20	8.9µM*	-4%
CCNc1ncc2nc(-c3ccccc3)c(=O)n(-c3ccc(OC)cc3)c2n1	-55%	1%	/	/	?	?
Cc1cc(C)c(S(=O)(=O)Cc2ccccc2)c(=O)[nH]1	23%	-1%	16%	/	2%	/
CCOC(=O)/C=C1\CC(=O)Nc2nonc2N1	4%[1.9 µM]	14%	-9%	22	2%	32µM*
COc1ccccc1-c1nccc(NCc2cccc(C)c2)n1	-36%	-3%	/	/	?	-7%
COc1ccccc1C1C([N+](=O)[O-])=CC([N+](=O)[O-])=CN1C (centres undefined)	/	32%	20%	?	13µM*	-10%
Cc1ccc(-n2nnnc2SCCNS(=O)(=O)c2ccccc2)cc1C	-26%	1%	-26%	?	5µM*	-6%
Cc1ccc(CNC(=O)/C=C/c2ccc(Br)o2)cc1	13%[10 µM]	-3%	-8%	46	3.5µM*	-28%
Cc1ccc(O)c2ncccc12	-55%	/	?	/	/	/
Cc1cc(C(=O)OCc2nnc(-c3ccccc3)o2)c(C)n1-c1ccccc1	-33%	8%	11µM*	-18	1%	?
SMILES	HTT cytoprotect	RGS12 GoLoco inh	HttQ103 aggreg	PNC inhibitor	ALDH1A1 inh	HPGD inh
CCSC1=C(C#N)C(c2ccc(Cl)cc2)C2=C(CCCC2=O)N1 (centres undefined)	-9%	-4%	-27%	?	-9%	-15%
CCCCCCCCCCCCCCCCCCO	?	-5%	-5%	/	11%	-8%
CC(C)[C@@H](CC(=O)N[C@@H]1CCCC[C@H]1C(=O)N[C@H](CC(=O)N[C@@H](CCC(=O)O)CC(=O)O)Cc1c[nH]c2ccccc12)NC(=O)C[C@H](CO)NC(=O)[C@@H]1CNCC[C@H]1N	-4%[1.9 µM]	3%	/	/	?	-5%
Cc1ccc(C)c(-c2ccc(C(=O)O)o2)c1	?	-3%[136 µM]	/	/	?	?
COC(=O)C1=CC(C(=O)c2cccs2)=NN(c2ccc(OC)cc2)C1C(=O)OC (centres undefined)	/	64%	19%	35	-8%	-18%
Oc1ccc(Cn2ccnc2)c2cccnc12	15%[10 µM]	16%	26%[9.22 µM]	/	5%	/
CC(C)(C)c1ccc(Oc2ccc(NC(=O)c3ccco3)cn2)cc1	-66%[10 µM]	6%	?	/	/	/
COc1cccc2c1[C@@H]1CN(CCCCn3c(=O)[nH]c4c(sc5ncc(-c6ccccc6)nc54)c3=O)C[C@H]1CO2	7%[1.9 µM]	/	/	/	/	/
Cn1ccnc1SCC(=O)NC12CC3CC(CC(C3)C1)C2	-9%	-4%	-9%	-127*	?	-16%
COc1ccc2c(c1)O[C@@H](c1ccc3c(c1)OCO3)[C@H](OC(=O)Nc1ccc(C)c(Br)c1)C2=O	-23%	3%	/	/	0%	-5%
O=C(Sc1cccc2cccnc12)c1ccc(F)cc1	19%[10 µM]	0%	10µM*	/	?	/
CCCN1Cc2cccc(C(=O)NC(C)c3cccs3)c2C1=O (centres undefined)	8%	-4%	-3%	-13	4µM*	-8%
CCOC(=O)CCC(=O)NCc1ccc2c(c1)cc(C)n2C	?	-6%	?	52	-7%	?
CCN1C(=O)/C(=C/c2ccc(C)o2)N(C)C1=S	23%[10 µM]	-5%	?	?	1.6µM*	?
COc1ccc(S(=O)(=O)Nc2cccc(SC)c2)cc1OC	5%[10 µM]	6%	0.71µM*	7	0%	5%
O=C(CCSCc1ccc(Cl)cc1)NCCC1=CCCCC1	10%[10 µM]	-5%	5%	-8	3%	-30%
